Test results published in PubChem BioAssay AID1159580 (chemical genetic matrix, 2015).
Among all 5,500 compounds or so, about 2,000 (36%) were called active. Not shown: some 18% with an inconclusive outcome. Cut-off read from the data, not from the text of the source: active = normalized growth mostly below about 0.91 (no sharp cut-off); inconclusive = no clear call, values can overlap the other calls; inactive = mostly above about 0.92. The list shows a part of the results.

Test: chemical genetic growth profiling, strain panel (AID 1159580);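 note: tested at 20 µM; growth read once vehicle control cultures reached saturation at 30 °C; 1 = growth at the plate median or of vehicle wells; lower values mean less growth of the strain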
Conditions: growth OD

Measured: normalized growth

CC[C@@]1(O)C(=O)OCc2c1cc1n(c2=O)Cc2cc3ccccc3nc2-1
active: S. cerevisiae deletion strains, locus YJR066W, strain TOR1, active compounds read low 0.665 | S. cerevisiae deletion strains, locus YKL085W, strain MDH1 (second series), active compounds read low 0.796 | S. cerevisiae deletion strains, locus YKL085W, strain MDH1, active compounds read low 0.796 | S. cerevisiae deletion strains, locus YKR001C, strain vps1, active compounds read low 0.549 | S. cerevisiae deletion strains, locus YKR026C, strain gcn3, active compounds read low 0.919 | S. cerevisiae deletion strains, locus YKR091W, strain srl3, active compounds read low 0.914 | S. cerevisiae deletion strains, locus YLL001W, strain dnm1, active compounds read low 0.831 | S. cerevisiae deletion strains, locus YLL026W, active compounds read low 0.727 | S. cerevisiae deletion strains, locus YLL041C, strain sdh2, active compounds read low 0.924 | S. cerevisiae deletion strains, locus YLR027C, strain aat2, active compounds read low 0.653 | S. cerevisiae deletion strains, locus YLR058C, strain SHM2, active compounds read low 0.881 | S. cerevisiae deletion strains, locus YLR102C, strain apc9, active compounds read low 0.913 | S. cerevisiae deletion strains, locus YLR113W, strain HOG1, active compounds read low 0.711 | S. cerevisiae deletion strains, locus YLR221C, strain rsa3, active compounds read low 0.693 | S. cerevisiae deletion strains, locus YLR258W, strain gsy2, active compounds read low 0.78 | S. cerevisiae deletion strains, locus YLR262C, strain YPT6 (second series), active compounds read low 0.484 | S. cerevisiae deletion strains, locus YLR268W, strain sec22, active compounds read low 0.63 | S. cerevisiae deletion strains, locus YLR320W, strain mms22, active compounds read low 0.108 | S. cerevisiae deletion strains, locus YLR330W, strain CHS5, active compounds read low 0.893 | S. cerevisiae deletion strains, locus YLR342W, strain FKS1 (second series), active compounds read low 0.732 | S. cerevisiae deletion strains, locus YLR342W, strain FKS1, active compounds read low 0.647 | S. cerevisiae deletion strains, locus YLR370C, strain arc18, active compounds read low 0.832 | S. cerevisiae deletion strains, locus YML032C, strain rad52, active compounds read low 0.0917 | S. cerevisiae deletion strains, locus YML120C, strain ndi1, active compounds read low 0.868 | S. cerevisiae deletion strains, locus YML124C, strain tub3, active compounds read low 0.903 | S. cerevisiae deletion strains, locus YMR058W, strain fet3, active compounds read low 0.705 | S. cerevisiae deletion strains, locus YMR078C, strain ctf18, active compounds read low 0.111 | S. cerevisiae deletion strains, locus YMR125W, strain sto1, active compounds read low 0.856 | S. cerevisiae deletion strains, locus YMR129W, active compounds read low 0.893 | S. cerevisiae deletion strains, locus YMR205C, strain PFK2, active compounds read low 0.798 | S. cerevisiae deletion strains, locus YMR223W, strain ubp8, active compounds read low 0.671 | S. cerevisiae deletion strains, locus YMR231W, strain pep5, active compounds read low 0.268 | S. cerevisiae deletion strains, locus YMR263W, strain SAP30, active compounds read low 0.847 | S. cerevisiae deletion strains, locus YMR307W, strain GAS1, active compounds read low 0.461 | S. cerevisiae deletion strains, locus YNL067W, strain RPL9B, active compounds read low 0.781 | S. cerevisiae deletion strains, locus YNL071W, strain lat1, active compounds read low 0.744 | S. cerevisiae deletion strains, locus YNL183C, strain NPR1, active compounds read low 0.643 | S. cerevisiae deletion strains, locus YNL209W, strain ssb2, active compounds read low 0.87 | S. cerevisiae deletion strains, locus YNL233W, strain BNI4, active compounds read low 0.804 | S. cerevisiae deletion strains, locus YNL248C, strain rpa49, active compounds read low 0.679 | S. cerevisiae deletion strains, locus YNL250W, strain rad50, active compounds read low 0.152 | S. cerevisiae deletion strains, locus YNL271C, strain bni1, active compounds read low 0.814 | S. cerevisiae deletion strains, locus YNL298W, strain CLA4, active compounds read low 0.74 | S. cerevisiae deletion strains, locus YNL307C, strain MCK1, active compounds read low 0.505 | S. cerevisiae deletion strains, locus YNL322C, strain KRE1 (second series), active compounds read low 0.465 | S. cerevisiae deletion strains, locus YNR052C, strain pop2, active compounds read low 0.207 | S. cerevisiae deletion strains, locus YOL147C, strain pex11, active compounds read low 0.807 | S. cerevisiae deletion strains, locus YOR001W, strain rrp6, active compounds read low 0.847 | S. cerevisiae deletion strains, locus YOR069W, strain VPS5, active compounds read low 0.883 | S. cerevisiae deletion strains, locus YOR070C, strain gyp1, active compounds read low 0.739 | S. cerevisiae deletion strains, locus YOR080W, strain dia2, active compounds read low 0.543 | S. cerevisiae deletion strains, locus YOR083W, strain WHI5, active compounds read low 0.814 | S. cerevisiae deletion strains, locus YOR106W, strain vam3, active compounds read low 0.366 | S. cerevisiae deletion strains, locus YOR136W, strain idh2, active compounds read low 0.915 | S. cerevisiae deletion strains, locus YOR144C, strain elg1, active compounds read low 0.542 | S. cerevisiae deletion strains, locus YOR184W, strain ser1, active compounds read low 0.67 | S. cerevisiae deletion strains, locus YOR231W, strain MKK1, active compounds read low 0.78 | S. cerevisiae deletion strains, locus YOR265W, strain rbl2, active compounds read low 0.796 | S. cerevisiae deletion strains, locus YOR270C, strain vph1, active compounds read low 0.576 | S. cerevisiae deletion strains, locus YOR290C, strain snf2, active compounds read low 0.746 | S. cerevisiae deletion strains, locus YPL051W, strain arl3, active compounds read low 0.828 | S. cerevisiae deletion strains, locus YPL078C, strain atp4, active compounds read low 0.868 | S. cerevisiae deletion strains, locus YPL240C, strain hsp82, active compounds read low 0.857 | S. cerevisiae deletion strains, locus YPL256C, strain CLN2, active compounds read low 0.784 | S. cerevisiae deletion strains, locus YPR119W, strain clb2, active compounds read low 0.893 | S. cerevisiae deletion strains, locus YPR141C, strain kar3, active compounds read low 0.836 | S. cerevisiae deletion strains, locus YPR163C, strain tif3, active compounds read low 0.276 | S. cerevisiae deletion strains, locus YPR167C, strain met16, active compounds read low 0.795 | S. cerevisiae deletion strains, strain wtn01, active compounds read low 0.739 | S. cerevisiae strains, strain wild type, active compounds read low 0.892
inactive: S. cerevisiae deletion strains, locus YJR075W, strain HOC1, active compounds read low 0.88 | S. cerevisiae deletion strains, locus YKL009W, strain mrt4, active compounds read low 0.936 | S. cerevisiae deletion strains, locus YKL068W, active compounds read low 0.951 | S. cerevisiae deletion strains, locus YKL160W, strain elf1, active compounds read low 0.965 | S. cerevisiae deletion strains, locus YKL190W, strain CNB1, active compounds read low 0.948 | S. cerevisiae deletion strains, locus YLR039C, strain RIC1, active compounds read low 0.692 | S. cerevisiae deletion strains, locus YLR262C, strain YPT6, active compounds read low 0.662 | S. cerevisiae deletion strains, locus YLR357W, strain rsc2, active compounds read low 1 | S. cerevisiae deletion strains, locus YLR371W, strain rom2, active compounds read low 0.929 | S. cerevisiae deletion strains, locus YLR384C, strain iki3, active compounds read low 0.96 | S. cerevisiae deletion strains, locus YLR418C, strain cdc73, active compounds read low 0.857 | S. cerevisiae deletion strains, locus YML016C, strain PPZ1, active compounds read low 0.998 | S. cerevisiae deletion strains, locus YNL128W, strain TEP1, active compounds read low 0.937 | S. cerevisiae deletion strains, locus YNL153C, strain GIM3, active compounds read low 0.892 | S. cerevisiae deletion strains, locus YNR049C, strain mso1, active compounds read low 0.947 | S. cerevisiae deletion strains, locus YOL006C, strain TOP1, active compounds read low 0.971 | S. cerevisiae deletion strains, locus YOL012C, strain htz1 0.487 | S. cerevisiae deletion strains, locus YOR061W, strain CKA2, active compounds read low 0.912 | S. cerevisiae deletion strains, locus YOR316C, strain cot1, active compounds read low 0.942 | S. cerevisiae deletion strains, locus YPL106C, strain sse1, active compounds read low 0.879
